From PubChem BioAssay (NCATS)
Results filed as inconclusive are left out. Calls of active or inactive are those of the source. The call rests on the fitted dose curve; in most records, active means well fitted curve in the direction sought with a large enough effect; inconclusive means small, poorly fitted or top-dose-only effect, or another doubt; inactive means no such curve, though single readings can be large; an effect the other way counts as inactive or inconclusive. *1 amine or outer side, *2 acyl side, *3 side chain or, on linkers, in order; H or OH if unused. Where a SMILES comes first, the peptide text is derived from it. [ ]: non-standard residue; d: D form. The star is where a group is joined. ξ: configuration not given here. X9 = CCC(C)(N*)C(=O)C1CC[C@@H](C(=O)N[C@@H](Cc2ccccc2)C(=O)NCC(=O)O)N1; X8 = O=C([C@@H]1CC(O)CN1[*:1])[*:2]; aIle = CC[C@@H](C)[C@H](N)C(=O)O; Thr(3ξ) = CC(O)[C@H](N)C(=O)O; ξIva = CCC(C)(N)C(=O)O; Aib = CC(C)(N)C(=O)O

Assays:
HACAT = assay: qHTS assay to identify novel small-molecules to repurpose for Merkel cell carcinoma treatment (AID 1296009); settings: MCC and control cell lines, CellTiter-Glo viability, 72 h; at 44.8 µM (top of the series) unless noted; further: nearly all actives have a fitted effect of over 60% in size
How it was run: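 qHTS format: cells treated with library compounds in DMSO across 8 (NPC) or 11 (MIPE) concentrations. Readout after 72 hr at 37 degree celsius was CellTiter-Glo luminescence.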

C33A = assay: Primary qHTS to identify gynecologic anti-cancer compounds using libraries of approved drugs and bioactive compounds (AID 1345084); settings: Gynecologic cancer cell panel viability, ATPlite luminescence, 48 h; series mostly up to 57.5 µM; further: on the % scale 0 is the no-effect control and ±100 the full control effect; nearly all actives have a fitted effect of over 55% in size
How it was run: (§1)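 Cell viability after 48 h drug treatment, ATPlite luminescence readout; five doses.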

CASKI = assay: as above; settings: Gynecologic cancer cell panel viability, ATPlite luminescence, 48 h; series mostly up to 57.5 µM
How it was run: as §1

Es-2 = assay: as above; settings: Gynecologic cancer cell panel viability, ATPlite luminescence, 48 h; series mostly up to 57.5 µM
How it was run: as §1

HeLa = assay: as above; settings: Gynecologic cancer cell panel viability, ATPlite luminescence, 48 h; series mostly up to 57.5 µM
How it was run: as §1

Hek293T = assay: as above; settings: Gynecologic cancer cell panel viability, ATPlite luminescence, 48 h, control line for the selectivity index; series mostly up to 57.5 µM
How it was run: as §1

JEG-3 = assay: as above; settings: Gynecologic cancer cell panel viability, ATPlite luminescence, 48 h; series mostly up to 57.5 µM
How it was run: as §1

CAOV3 = assay: as above; settings: Gynecologic cancer cell panel viability, ATPlite luminescence, 48 h; series mostly up to 57.5 µM
How it was run: as §1

C/C=C1/C[N+](C)([O-])C2Cc3c([nH]c4ccccc34)C(=O)CC1C2C(=O)OC (stereo not given)
inactive: outcome (HACAT) | Potency (C33A) | outcome (CASKI) | Potency (Es-2) | Potency (HeLa) | Potency (Hek293T) | Potency (JEG-3)

CC1(C(=O)O)CC[C@]2(C(=O)OC3OC(CO)C(O)C(O)C3O)CC[C@]3(C)C(=CCC4[C@@]5(C)CC[C@H](OC6OCC(O)C(O)C6OC6OC(CO)C(O)C(O)C6O)C(C)(C)C5CC[C@]43C)C2C1 (stereo not given in full)
inactive: outcome (HACAT) inactive [at 9.27 µM] | activity change, negative = cytotoxicity (C33A) -1.33% [at 11.6 µM] | activity change, negative = cytotoxicity (CASKI) -6.1% [at 11.6 µM] | activity change, negative = cytotoxicity (Es-2) 1.53% [at 11.6 µM] | activity change, negative = cytotoxicity (HeLa) 6.18% [at 11.6 µM] | activity change, negative = cytotoxicity (Hek293T) -2.26% [at 11.6 µM] | activity change, negative = cytotoxicity (JEG-3) -0.785% [at 11.6 µM]

CC(=O)O[C@@H]1C(O)C[C@@]2(C)C(CC[C@@H](C)C23Cc2c(O)cc4c(c2O3)CNC4=O)C1(C)C (stereo not given in full)
inactive: outcome (HACAT) inactive [at 17.4 µM] | Potency (C33A) | Potency (CAOV3) | outcome (CASKI) | Potency (Es-2) | Potency (Hek293T) | Potency (JEG-3)

CC(C)(O)[C@@H]1CC[C@]2(CO)[C@@H](O)CC[C@](C)(O)[C@H]2[C@@H]1O[C@@H]1O[C@H](CO)[C@@H](O)[C@H](O)[C@H]1O
inactive: outcome (HACAT) inactive [at 17.4 µM] | Potency (C33A) | Potency (CAOV3) | outcome (CASKI) | Potency (Es-2) | Potency (HeLa) | Potency (Hek293T) | Potency (JEG-3)

COC(=O)C1=CO[C@@H](O[C@@H]2O[C@H](CO)[C@@H](O)[C@H](O)[C@H]2O)[C@@H]2C(C)CC(=O)[C@]12O (stereo not given in full)
inactive: outcome (HACAT) inactive [at 17.4 µM] | Potency (C33A) | Potency (CAOV3) | outcome (CASKI) | Potency (Es-2) | Potency (HeLa) | Potency (Hek293T) | Potency (JEG-3)

C/C=C1\[C@H](O[C@@H]2O[C@H](CO)[C@@H](O)[C@H](O)[C@H]2O)OC=C(C(=O)OCCc2ccc(O)cc2)[C@H]1CC(=O)OCCc1ccc(O)cc1
inactive: outcome (HACAT) inactive [at 17.4 µM] | Potency (C33A) | Potency (CAOV3) | Potency (Es-2) | Potency (HeLa) | Potency (Hek293T)

CC1C(=O)OCC2=CC[N+]3([O-])CCC(OC(=O)C(C)(O)C1(C)O)C23 (stereo not given)
inactive: outcome (HACAT) | Potency (C33A) | Potency (CAOV3) | outcome (CASKI) | Potency (Es-2) | Potency (HeLa) | Potency (Hek293T) | Potency (JEG-3)

COc1ccc2c(c1)C=C1Cn3c-2c(C2CCCCC2)c2ccc(cc23)C(=O)NS(=O)(=O)N(C)CCOCCN(C)C1=O
inactive: outcome (HACAT) | Potency (C33A) | Potency (CAOV3) | outcome (CASKI) | Potency (HeLa) | Potency (Hek293T) | Potency (JEG-3)

CC/C=C/C=C/C1(C)OC(CC(CO)OC)=CC1=O (stereo not given)
inactive: outcome (HACAT) | Potency (C33A) | Potency (CAOV3) | outcome (CASKI) | Potency (Es-2) | Potency (HeLa) | Potency (Hek293T) | Potency (JEG-3)

CC[C@@H](C)[C@H](NC(=O)C(C)(C)NC(=O)[C@H](CCC(N)=O)NC(=O)C(C)(CC)NC(=O)[C@H](Cc1c[nH]c2ccccc12)NC(C)=O)C(=O)N[C@H](C(=O)NC(C)(C)C(=O)N[C@@H](CC(C)C)C(=O)NC(C)(C)C(=O)N1CCC[C@H]1C(=O)N[C@@H](CCC(N)=O)C(=O)NC(C)(C)C(=O)N1CC(O)C[C@H]1C(=O)NC(C)(CC)C(=O)C1CC[C@@H](C(=O)N[C@@H](Cc2ccccc2)C(=O)NCC(=O)O)N1)C(C)O (stereo not given in full) (Ac-W[ξIva]Q[Aib][aIle][Thr(3ξ)][Aib]L[Aib]PQ[Aib][X8]-X9)
inactive: outcome (HACAT) inactive; activator [at 4.96 µM] | activity change, negative = cytotoxicity (C33A) -11% [at 6.55 µM] | activity change, negative = cytotoxicity (CAOV3) -26.3% [at 6.55 µM] | activity change, negative = cytotoxicity (Es-2) 1.15% [at 6.55 µM] | activity change, negative = cytotoxicity (HeLa) -27.1% [at 6.55 µM] | activity change, negative = cytotoxicity (Hek293T) -15.3% [at 6.55 µM]

CC[C@@H]1C(=O)O[C@]23C=C[C@@H]4C(C(=O)OC)=CO[C@H](O[C@@H]12)[C@@H]43
inactive: outcome (HACAT) | Potency (C33A) | Potency (CAOV3) | Potency (Es-2) | Potency (Hek293T)

CNc1nc(Nc2cn(C(C)(C)C#N)nc2C)ncc1C(F)(F)F
inactive: outcome (HACAT) | Potency (C33A) | Potency (CAOV3) | outcome (CASKI) | Potency (Es-2) | Potency (HeLa) | Potency (Hek293T) | Potency (JEG-3)

C=C1CC[C@@]2(OC1)O[C@H]1CC3[C@@H]4CC=C5C[C@@H](O)C[C@@H](O[C@@H]6OC[C@H](O)[C@H](O)[C@H]6O[C@@H]6O[C@@H](C)[C@H](O)[C@@H](O)[C@H]6O)[C@]5(C)C4CC[C@]3(C)[C@H]1[C@@H]2C (stereo not given in full)
inactive: outcome (HACAT) inactive [at 17.4 µM] | Potency (C33A) | Potency (CAOV3) | outcome (CASKI) | Potency (Es-2) | Potency (HeLa) | Potency (Hek293T) | Potency (JEG-3)

CC(C)c1ccc2c(c1)C(=O)CC1C(C)(C(=O)O)CCCC21C (stereo not given)
inactive: outcome (HACAT) | Potency (C33A) | outcome (CASKI) | Potency (Es-2) | Potency (HeLa) | Potency (Hek293T) | Potency (JEG-3)
